PubChem BioAssay (Tox21)
Records with an inconclusive call do not appear. Activity calls are given as the source filed them. Unless noted, the call rests on the fitted dose curve; in most records, active means well fitted curve in the direction sought with a large enough effect in the repeat runs; inconclusive means weak or mixed curves; inactive means no such curve, though single readings can be large; an effect the other way counts as inactive or inconclusive.

Legend:
[1] = qHTS assay to identify small molecule agonists of the sonic hedgehog signaling (Shh) pathway (AID 1259368; calls by dose curve;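 further: NIH/3T3-derived 3T3Gli1-Luc cells carrying a stable Gli1-driven firefly luciferase reporter; nearly all actives have a fitted effect of over 15% in size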); settings: NIH/3T3 Gli1-Luc reporter, luciferase, 24 h, stronger effect = higher value; series mostly up to 92.4 µM
How it was run: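 NIH/3T3-derived 3T3Gli1-Luc cells with stably integrated Gli1-driven firefly luciferase, 2,000 cells/well, compounds added after 4 hr. Incubated 24 hr at 37C, 5% CO2; luminescence read after 30 min with luciferase reagent at room temperature.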

[2] = qHTS assay to identify small molecule antagonists of the sonic hedgehog signaling (Shh) pathway (AID 1259369; calls by dose curve; further: nearly all actives have a fitted effect of over 45% in size); settings: NIH/3T3 Gli1-Luc reporter, Shh antagonist, luminescence 24 h; series mostly up to 42.5 µM
How it was run: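 NIH/3T3-derived Gli1-Luc reporter cells plated 4 h, dosed with compound, then stimulated with conditioned medium for 24 h at 37 C. Firefly luciferase luminescence read after 30 min with detection reagent at room temperature.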

[3] = biological target: Estrogen receptor beta (Homo sapiens) (UniProt Q92731); assay: qHTS assay to identify small molecule agonists of the estrogen receptor beta (ER-beta) signaling pathway (AID 1259377; active means well fitted activation curve with a large enough effect in the signal ratio in the repeat runs, not every such curve was filed as active; the % refers to the signal ratio); settings: ER-beta-UAS-bla HEK293T, beta-lactamase FRET ratio, 16 h; series mostly up to 42.5 µM
Estrogen receptor beta (Homo sapiens), sequence (Q92731 whole entry, looked up): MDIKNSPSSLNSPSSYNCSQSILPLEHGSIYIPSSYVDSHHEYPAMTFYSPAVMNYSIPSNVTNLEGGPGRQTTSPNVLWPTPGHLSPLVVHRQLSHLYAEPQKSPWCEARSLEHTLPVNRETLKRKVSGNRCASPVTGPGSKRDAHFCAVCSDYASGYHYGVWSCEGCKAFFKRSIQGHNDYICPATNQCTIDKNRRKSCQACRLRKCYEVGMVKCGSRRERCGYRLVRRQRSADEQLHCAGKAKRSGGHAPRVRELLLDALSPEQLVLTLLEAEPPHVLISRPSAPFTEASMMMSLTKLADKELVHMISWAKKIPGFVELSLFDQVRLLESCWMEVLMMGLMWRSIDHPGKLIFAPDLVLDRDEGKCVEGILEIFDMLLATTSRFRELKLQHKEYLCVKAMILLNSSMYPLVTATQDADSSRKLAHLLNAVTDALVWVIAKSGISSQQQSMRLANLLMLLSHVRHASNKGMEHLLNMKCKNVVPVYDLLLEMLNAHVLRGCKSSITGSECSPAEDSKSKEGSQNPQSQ
How it was run: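 Ratiometric beta-lactamase FRET read-out came after 2 h substrate loading at room temperature. It followed 16 h compound treatment at 37C of GripTite HEK293T cells carrying a UAS-bla reporter, plated in 2% charcoal-stripped FBS medium.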

[4] = qHTS assay to identify small molecule agonists of the androgen receptor (AR) signaling pathway in the presence of an antagonist - cell viability counter screen (AID 1259379); settings: MDA-kb2 viability, CellTiter-Fluor, 16 h; series mostly up to 92.4 µM;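 further: MDA-kb2 human breast cancer cells carrying an MMTV luciferase reporter; nearly all actives have a fitted effect of over 25% in size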
How it was run: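 MDA-kb2 cells (MMTV-luciferase, AR/GR), 3,000/well, 5 h attachment, then 3.0 µM nilutamide (final) and compounds at 15 concentrations. Viability by CellTiter-Fluor fluorescence after 16 h at 37 °C, 0% CO2, in the reporter wells.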

[5] = qHTS assay to identify small molecule agonists of the estrogen receptor beta (ER-beta) signaling pathway - cell viability counter screen (AID 1259380); settings: ER-beta-bla HEK293T viability, CellTiter-Glo luminescence, 16 h; series mostly up to 92.4 µM; further: nearly all actives have a fitted effect of over 30% in size
How it was run: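 ER-beta-UAS-bla HEK293T cells in medium with 2% charcoal-stripped FBS, pre-incubated 6 hr, then treated 16 hr at 37C. Cytotoxicity read in the same wells by CellTiter-Glo luminescence after 30 min at room temperature.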

[6] = qHTS assay to identify small molecule antagonists of the estrogen receptor beta (ER-beta) signaling pathway - cell viability counter screen (AID 1259382); settings: ER-beta-UAS-bla HEK293T viability, CellTiter-Glo luminescence, 16 h; series mostly up to 92.4 µM;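 further: HEK293T cells carrying ER-beta-UAS-bla reporter stimulated with estradiol; nearly all actives have a fitted effect of over 55% in size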
How it was run: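 ER-beta-UAS-bla HEK293T cells in 2% charcoal-stripped FBS medium, treated with compound plus 1 nM 17-beta-estradiol for 16 h at 37C. Viability read by CellTiter-Glo luminescence after 30 min at room temperature in the same wells.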

[7] = qHTS assay to identify small molecule agonists or antagonists of the thyroid stimulating hormone receptor (TSHR) signaling pathway - wild type cell line counter screen (AID 1259384; calls by dose curve); settings: HEK293 wild type, cAMP HTRF counter-screen, stronger effect = higher value; series mostly up to 92.4 µM
How it was run: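 Counter screen in untransfected Hek293: compounds (15-point titration, triplicate) plus phosphodiesterase inhibitor Ro20-1724 added after 18 h plating; 30 min RT. Intracellular cAMP via competitive d2/cryptate immunoassay, 1 h incubation.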

[8] = biological target: Thyrotropin receptor (Homo sapiens) (UniProt P16473); assay: qHTS assay to identify small molecule antagonists of the thyroid stimulating hormone receptor (TSHR) signaling pathway (AID 1259385; calls by dose curve; further: nearly all actives have a fitted effect of over 20% in size); settings: TSHR-HEK293 cAMP HTRF, TSH-stimulated antagonist mode; series mostly up to 92.4 µM
Thyrotropin receptor (Homo sapiens), sequence (P16473 whole entry, looked up): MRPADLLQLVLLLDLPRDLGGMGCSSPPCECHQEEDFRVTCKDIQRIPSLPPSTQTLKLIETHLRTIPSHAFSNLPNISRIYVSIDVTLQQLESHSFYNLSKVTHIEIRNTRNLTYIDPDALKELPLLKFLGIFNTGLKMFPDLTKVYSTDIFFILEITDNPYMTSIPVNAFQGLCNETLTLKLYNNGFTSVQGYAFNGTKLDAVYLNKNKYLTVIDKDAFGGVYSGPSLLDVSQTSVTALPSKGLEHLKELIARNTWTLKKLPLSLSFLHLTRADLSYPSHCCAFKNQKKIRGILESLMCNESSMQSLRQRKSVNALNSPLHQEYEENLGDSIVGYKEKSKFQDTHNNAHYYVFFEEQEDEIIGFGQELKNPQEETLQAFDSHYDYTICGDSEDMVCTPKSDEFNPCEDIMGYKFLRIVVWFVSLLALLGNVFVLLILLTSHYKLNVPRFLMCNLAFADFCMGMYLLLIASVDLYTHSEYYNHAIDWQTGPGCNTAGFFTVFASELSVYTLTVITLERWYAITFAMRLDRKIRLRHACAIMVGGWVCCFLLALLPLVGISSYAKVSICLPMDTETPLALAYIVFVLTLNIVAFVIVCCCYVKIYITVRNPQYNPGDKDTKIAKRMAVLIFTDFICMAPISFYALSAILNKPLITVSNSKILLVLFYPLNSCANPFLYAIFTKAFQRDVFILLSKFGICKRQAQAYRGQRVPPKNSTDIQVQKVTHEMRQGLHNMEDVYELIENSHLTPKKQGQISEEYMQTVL
How it was run: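 Antagonist mode: compound-treated TSHR-expressing HEK293 cells were stimulated with 1.5 ng/mL TSH (final) in presence of Ro20-1724 for 30 min at RT. HTRF cAMP detection after 1 h; each compound tested at 15 concentrations, triplicate.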

[9] = qHTS assay to identify small molecule agonists of the estrogen receptor alpha (ER-alpha) signaling pathway in the presence of an antagonist - cell viability counter screen (AID 1259386); settings: VM7Luc4E2 viability, CellTiter-Fluor fluorescence, 22 h; series mostly up to 92.4 µM;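 further: cells exposed to compounds for 22 h at 37 °C before the viability read; nearly all actives have a fitted effect of over 30% in size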
How it was run: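 Cell viability in VM7Luc4E2 cells (endogenous full-length ER-alpha) measured by CellTiter-Fluor fluorescence in the same wells as the luciferase screen. Cells pre-cultured 5 days in charcoal-stripped serum, then treated 22 h with compounds at 15 concentrations plus 10.0nM ICI-182,780.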

[10] = biological target: Progesterone receptor (Homo sapiens) (UniProt P06401); assay: qHTS assay to identify small molecule agonists of the progesterone receptor (PR) signaling pathway (AID 1346784; calls by dose curve; further: nearly all actives have a fitted effect of over 30% in size); settings: PR-UAS-bla HEK293T, beta-lactamase FRET ratio, 16 h; series mostly up to 92.4 µM
Progesterone receptor (Homo sapiens), sequence (P06401 whole entry, looked up): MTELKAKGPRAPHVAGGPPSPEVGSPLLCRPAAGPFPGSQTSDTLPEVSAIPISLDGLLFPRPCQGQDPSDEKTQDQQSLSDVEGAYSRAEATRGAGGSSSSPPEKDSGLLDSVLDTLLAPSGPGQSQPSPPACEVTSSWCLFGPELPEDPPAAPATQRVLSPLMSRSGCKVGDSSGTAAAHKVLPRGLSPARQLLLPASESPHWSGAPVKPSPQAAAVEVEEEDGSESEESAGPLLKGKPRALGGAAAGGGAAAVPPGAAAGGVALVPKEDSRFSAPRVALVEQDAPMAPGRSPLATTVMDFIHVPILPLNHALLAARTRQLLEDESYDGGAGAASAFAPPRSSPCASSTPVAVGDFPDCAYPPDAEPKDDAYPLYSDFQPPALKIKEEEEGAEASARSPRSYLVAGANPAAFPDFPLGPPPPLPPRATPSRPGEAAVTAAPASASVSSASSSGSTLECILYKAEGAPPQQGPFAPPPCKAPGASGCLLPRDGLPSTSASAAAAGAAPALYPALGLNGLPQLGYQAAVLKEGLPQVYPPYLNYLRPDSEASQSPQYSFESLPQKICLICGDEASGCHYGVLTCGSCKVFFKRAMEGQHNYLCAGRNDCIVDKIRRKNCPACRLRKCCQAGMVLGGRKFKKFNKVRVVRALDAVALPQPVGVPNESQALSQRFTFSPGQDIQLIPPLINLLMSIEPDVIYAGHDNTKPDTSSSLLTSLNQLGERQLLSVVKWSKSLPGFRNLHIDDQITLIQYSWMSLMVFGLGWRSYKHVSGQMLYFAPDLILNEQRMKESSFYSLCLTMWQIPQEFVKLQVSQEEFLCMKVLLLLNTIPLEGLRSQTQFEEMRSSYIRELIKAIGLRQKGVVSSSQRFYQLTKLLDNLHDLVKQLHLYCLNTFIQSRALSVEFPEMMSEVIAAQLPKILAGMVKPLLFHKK
How it was run: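 Agonist qHTS: compounds pinned onto 3,000 PR-UAS-bla HEK 293T cells per well in charcoal-stripped serum medium, 16hr at 37C, then beta-lactamase activity measured by LiveBLAzer FRET fluorescence after 2 hours at room temperature.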

[11] = qHTS assay to identify small molecule antagonists of the progesterone receptor (PR) signaling pathway - cell viability counter screen (AID 1346798); settings: PR-UAS-bla HEK293T viability, CellTiter-Glo luminescence, 16 h; series mostly up to 42.5 µM; further: nearly all actives have a fitted effect of over 50% in size; further: potency means the concentration at half of the fitted maximal effect
How it was run: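 Cytotoxicity read as CellTiter-Glo luminescence (30 min, room temperature) in the same wells as the beta-lactamase readout. HEK293T PR-UAS-bla cells in charcoal-stripped 2% FBS received compound and R5020, then 16 h at 37C, 5% CO2.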

[12] = qHTS assay to identify small molecule agonists of the progesterone receptor (PR) signaling pathway - cell viability counter screen (AID 1346799; calls by dose curve; further: nearly all actives have a fitted effect of over 45% in size); settings: PR-UAS-bla HEK293T viability, CellTiter-Glo luminescence, 16 h; series mostly up to 92.4 µM
How it was run: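 Cytotoxicity measured by CellTiter-Glo luminescence (30 min, RT) in the same wells as the PR beta-lactamase agonist read. Those HEK293T cells had 16 h compound treatment at 37 C in 2% charcoal-stripped FBS medium.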

[13] = qHTS assay to identify small molecule antagonists of the TGF-beta/Smad signaling pathway - cell viability counter screen (AID 1346824); settings: SBE-bla HEK293T viability, CellTiter-Glo luminescence; series mostly up to 76.8 µM; further: nearly all actives have a fitted effect of over 50% in size
How it was run: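 Cytotoxicity counter-screen run in the same wells as the beta-lactamase Smad reporter read: CellTiter-Glo luminescence after 30 min at room temperature. HEK 293T SBE-bla cells had 5 hr compound exposure at 37 C with TGF-beta1 (0.25 ng/mL stock).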

[14] = qHTS assay to identify small molecule agonists of the TGF-beta/Smad signaling pathway - cell viability counter screen (AID 1346829); settings: SBE-bla HEK293T viability, CellTiter-Glo luminescence, 5 h; series mostly up to 76.8 µM; further: top concentration of the series differs between compounds; nearly all actives have a fitted effect of over 45% in size
How it was run: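 Here the cytotoxicity of library compounds is measured in SBE-bla HEK 293T cells treated for 5 hr, using CellTiter-Glo added to wells already read for the beta-lactamase reporter.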

[15] = qHTS assay to identify small molecule agonists of the TGF-beta/Smad signaling pathway (AID 1346859; active means well fitted activation curve with a large enough effect in the signal ratio in the repeat runs, not every such curve was filed as active; the % refers to the signal ratio); settings: SBE-bla HEK293T, TGF-beta/Smad beta-lactamase reporter, 5 h; series mostly up to 76.8 µM
How it was run: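 Fluorescence (ex 405 nm; em 460 and 530 nm) was read 2 h after LiveBLAzer FRET substrate at RT. The preceding compound treatment of overnight-plated SBE-bla HEK293T cells lasted 5 h at 37 C.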

[16] = biological target: Thyrotropin-releasing hormone receptor (Homo sapiens) (UniProt P34981); assay: qHTS assay to identify small molecule antagonists of the thyrotropin-releasing hormone receptor (TRHR) signaling pathway (AID 1346877; active means well fitted inhibition curve with a large enough effect in the repeat runs, not every such curve was filed as active); settings: TRHR-HEK293, TRH-induced calcium fluorescence, antagonist mode; series mostly up to 51.3 µM
Thyrotropin-releasing hormone receptor (Homo sapiens), sequence (P34981 whole entry, looked up): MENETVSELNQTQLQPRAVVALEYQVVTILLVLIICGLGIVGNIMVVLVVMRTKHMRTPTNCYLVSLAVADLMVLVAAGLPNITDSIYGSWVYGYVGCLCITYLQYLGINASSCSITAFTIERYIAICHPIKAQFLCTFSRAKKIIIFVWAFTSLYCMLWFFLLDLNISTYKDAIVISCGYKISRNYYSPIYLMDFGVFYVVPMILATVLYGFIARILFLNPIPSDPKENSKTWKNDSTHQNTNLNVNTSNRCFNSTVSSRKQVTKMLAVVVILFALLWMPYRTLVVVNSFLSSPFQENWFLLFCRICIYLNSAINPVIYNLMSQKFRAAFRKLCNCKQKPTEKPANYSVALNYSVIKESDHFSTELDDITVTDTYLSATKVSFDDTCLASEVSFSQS
How it was run: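 TRHR-expressing HEK293 cells loaded with calcium dye for 2 h at 37 C; compounds pre-incubated 5 min at room temperature before TRH challenge at 1 nM final. Intracellular calcium fluorescence read kinetically for 3 min; 15 concentrations in triplicate.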

[17] = biological target: Estrogen receptor (Homo sapiens) (UniProt P03372); assay: qHTS assay to identify small molecule agonists of the estrogen receptor alpha (ER-alpha) signaling pathway in the presence of an antagonist (AID 1259383; calls by dose curve; further: top concentration of the series differs between compounds; nearly all actives have a fitted effect of over 15% in size); settings: VM7Luc4E2 cells, ERE-luciferase, +ICI-182,780, 22 h; series mostly up to 92.4 µM
Estrogen receptor (Homo sapiens), sequence (P03372 whole entry, looked up): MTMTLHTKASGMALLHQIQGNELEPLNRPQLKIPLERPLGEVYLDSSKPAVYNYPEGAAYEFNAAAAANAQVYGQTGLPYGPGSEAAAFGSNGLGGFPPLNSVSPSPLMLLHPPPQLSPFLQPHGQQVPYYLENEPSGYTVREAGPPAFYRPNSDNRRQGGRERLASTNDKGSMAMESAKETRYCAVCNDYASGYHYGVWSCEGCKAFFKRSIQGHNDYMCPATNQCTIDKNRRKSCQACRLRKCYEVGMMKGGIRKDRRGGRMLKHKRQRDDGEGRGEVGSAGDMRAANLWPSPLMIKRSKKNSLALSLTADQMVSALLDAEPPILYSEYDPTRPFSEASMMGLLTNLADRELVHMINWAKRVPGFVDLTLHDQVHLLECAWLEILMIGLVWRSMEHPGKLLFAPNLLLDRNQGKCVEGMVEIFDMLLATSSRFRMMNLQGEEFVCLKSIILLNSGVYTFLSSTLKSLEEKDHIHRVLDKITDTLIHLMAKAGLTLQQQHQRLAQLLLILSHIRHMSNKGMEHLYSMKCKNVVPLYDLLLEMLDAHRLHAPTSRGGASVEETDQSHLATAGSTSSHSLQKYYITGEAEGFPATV
How it was run: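 VM7Luc4E2 cells express endogenous full-length ER-alpha with an ERE-luciferase reporter and were hormone-deprived for 5 days. Compounds at 15 concentrations were added with 10.0nM ICI-182,780 for 22hr at 37C. Luminescence was read with ONE-Glo.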

[18] = biological target: Progesterone receptor (Homo sapiens) (UniProt P06401); assay: qHTS assay to identify small molecule antagonists of the progesterone receptor (PR) signaling pathway (AID 1346795; active means well fitted inhibition curve with a large enough effect in the signal ratio in the repeat runs, not every such curve was filed as active; the % refers to the signal ratio); settings: PR-UAS-bla HEK293T, beta-lactamase FRET ratio, 16 h; series mostly up to 42.5 µM
How it was run: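 Antagonist mode with agonist R5020 at 1 nM final and 16 hr incubation at 37C. Reporter was beta-lactamase driven by UAS in HEK293T (PR-UAS-bla), 2% charcoal-stripped serum; signal from LiveBLAzer FRET substrate, 2 hr at room temperature.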

[19] = biological target: Androgen receptor (Homo sapiens) (UniProt P10275); assay: qHTS assay to identify small molecule agonists of the androgen receptor (AR) signaling pathway in the presence of an antagonist (AID 1259381; calls by dose curve; further: nearly all actives have a fitted effect of over 15% in size); settings: MDA-kb2 MMTV-luciferase, AR agonist + nilutamide, 16 h; series mostly up to 42.5 µM
Androgen receptor (Homo sapiens), sequence (P10275 whole entry, looked up): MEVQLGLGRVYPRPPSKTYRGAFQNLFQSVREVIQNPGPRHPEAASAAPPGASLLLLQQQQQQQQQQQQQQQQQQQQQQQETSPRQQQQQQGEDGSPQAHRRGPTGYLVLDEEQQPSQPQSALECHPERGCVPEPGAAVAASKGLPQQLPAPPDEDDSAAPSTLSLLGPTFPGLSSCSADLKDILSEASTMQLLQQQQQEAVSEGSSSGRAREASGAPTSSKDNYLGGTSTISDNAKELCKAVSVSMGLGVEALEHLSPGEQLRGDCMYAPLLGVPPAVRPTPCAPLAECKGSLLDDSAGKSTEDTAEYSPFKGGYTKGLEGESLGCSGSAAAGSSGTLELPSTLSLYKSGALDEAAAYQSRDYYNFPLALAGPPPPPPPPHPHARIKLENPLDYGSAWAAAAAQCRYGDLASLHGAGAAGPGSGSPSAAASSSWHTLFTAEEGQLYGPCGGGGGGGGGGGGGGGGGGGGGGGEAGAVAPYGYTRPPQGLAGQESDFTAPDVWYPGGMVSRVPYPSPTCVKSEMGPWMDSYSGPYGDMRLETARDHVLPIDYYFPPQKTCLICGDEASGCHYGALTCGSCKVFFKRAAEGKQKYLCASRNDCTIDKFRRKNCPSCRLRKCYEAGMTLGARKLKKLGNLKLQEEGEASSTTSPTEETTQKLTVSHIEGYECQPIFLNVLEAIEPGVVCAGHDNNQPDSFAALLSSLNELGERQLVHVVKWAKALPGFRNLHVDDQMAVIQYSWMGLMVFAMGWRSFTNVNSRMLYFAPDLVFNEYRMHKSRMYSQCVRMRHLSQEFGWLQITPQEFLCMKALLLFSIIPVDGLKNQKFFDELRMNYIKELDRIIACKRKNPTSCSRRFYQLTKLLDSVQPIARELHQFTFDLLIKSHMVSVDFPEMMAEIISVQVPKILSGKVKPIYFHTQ
How it was run: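 MDA-kb2 cells carrying MMTV-luciferase (AR/GR responsive), 3,000 cells/well, co-treated with 3.0 uM nilutamide final. Compounds at 15 concentrations, 16 hr at 37C without CO2. Luciferase luminescence read after 30 min with ONE-Glo.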

Measured: Potency

NCCc1cnc[nH]1
not listed: [17] | [18] | [19]
inactive: all other assays above

N=c1nc(N2CCCCC2)cc(N)n1O
not listed: [4] | [19]
inactive: all other assays above

CC1(C)CO[C@@H](CC(=O)O)CN1
not listed: [14] | [19]
inactive: all other assays above

O=C(O)CNC(=O)c1ccc([N+](=O)[O-])cc1
not listed: [7] | [8] | [17] | [19]
inactive: all other assays above

O=C(O)CCCc1ccccc1
not listed: [11] | [12] | [17] | [19]
inactive: all other assays above

COC(=O)c1c(Cl)c(Cl)c(C(=O)OC)c(Cl)c1Cl
not listed: [16] | [18] | [19]
inactive: all other assays above

CC(C)(C)c1nnc(NS(=O)(=O)c2ccccc2)s1
not listed: [19]
inactive: all other assays above

O=c1cc(CO)occ1O
not listed: [4] | [12] | [19]
inactive: all other assays above

CCCCCCCCS(=O)(=O)Cl
not listed: [17] | [19]
inactive: all other assays above

CCCCOCCOCCOCCCC
not listed: [17] | [18] | [19]
inactive: all other assays above

CCn1ccnc1CC1COc2ccccc2O1 (centres undefined)
not listed: [3]
inactive: all other assays above

CC(C)(C)NCCNC(C)(C)C
active: [11] 864 nM
not listed: [3] | [12] | [16] | [19]
inactive: all other assays above

NC(=O)COCCN1CCN(C(c2ccccc2)c2ccc(Cl)cc2)CC1 (centres undefined)
not listed: [3]
inactive: all other assays above
